We go through 55 molecules from PubChem BioAssay AID588342 (National Center for Advancing Translational Sciences (NCATS), 2011).

The campaign covered roughly 360,000 compounds. About 25,000 (6.9%) were called active. Inconclusive results (about 9%) are left out. The list comes from a sample in which actives are over-represented; it also holds similar structures and randomly drawn compounds. Where a call stands in place of a potency, no number is given. A number with no mark means an inactive call. Calls follow the shape of the dose curve; as a rule, active = well fitted inhibition curve with a large enough effect; inconclusive = small, poorly fitted or top-dose-only effect; inactive = flat fitted curve, though single readings scatter.

Sequence of Luciferin 4-monooxygenase (Photinus pyralis) (P08659 whole entry, looked up): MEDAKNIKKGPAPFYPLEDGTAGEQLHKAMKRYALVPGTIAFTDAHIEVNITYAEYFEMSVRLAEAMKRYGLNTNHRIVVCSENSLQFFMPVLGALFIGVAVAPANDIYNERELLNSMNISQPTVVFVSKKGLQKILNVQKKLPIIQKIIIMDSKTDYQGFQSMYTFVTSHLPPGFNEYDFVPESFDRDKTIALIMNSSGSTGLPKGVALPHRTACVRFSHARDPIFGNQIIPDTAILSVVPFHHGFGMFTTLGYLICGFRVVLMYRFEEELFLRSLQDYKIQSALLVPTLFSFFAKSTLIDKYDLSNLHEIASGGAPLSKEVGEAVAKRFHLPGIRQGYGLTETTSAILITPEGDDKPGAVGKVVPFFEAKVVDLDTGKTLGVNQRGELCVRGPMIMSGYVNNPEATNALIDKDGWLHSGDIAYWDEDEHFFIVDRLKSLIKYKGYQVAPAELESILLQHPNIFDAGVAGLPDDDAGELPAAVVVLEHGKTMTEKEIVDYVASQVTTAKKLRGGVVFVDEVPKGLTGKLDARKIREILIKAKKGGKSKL

This test deals with Luciferin 4-monooxygenase (Photinus pyralis) (UniProt P08659). The test can be described thus: qHTS profiling assay for firefly luciferase inhibitor/activator using purifed enzyme and Km concentrations of substrates (counterscreen for miR-21 project). Also: nearly all actives have a fitted effect of over 55% in size. Particulars: purified FLuc, luminescence inhibition; series mostly up to 57.5 µM. The text has this:
MLPCN Grant: 1 R21 NS059478-01 (miR-21 grant) Assay Provider: NCGC NCGC Assay Overview: Firefly (Photinus pyralis) luciferase is one of the most commonly used transcriptional reporters for a number of reasons. It is considered one of the more dynamically responsive reporters -that is, responsive to changes in reporter transcription - as it requires no post-translational modifications and is enzymatically active directly after protein synthesis (Wood, 1998). Additionally, the half-life of the luciferase protein is short relative to other reporter-gene products (Wood, 1995). Whereas reporters with long half-lives potentially allow for increased signal due to accumulation of reporter-gene product, once accumulated in the cell, dynamic changes in reporter-gene expression may be difficult to detect(Fan and Wood, 2007; Almond et al., 2004). It has been shown that wild-type P. pyralis luciferase has a half-life of approximately […] hours in mammalian cells (Thompson et al., 1991). Firefly luciferase reporter-gene assays are also generally considered one of the most sensitive assay types (Wood, 1995; Wood, 1998). Although light produced in a bioluminescence reaction is of lower intensity than that produced during fluorescence emission, this is offset by little to no background light inherent to luminescent assays. Thus the luciferase reporter can be expressed at much lower levels than fluorescent proteins while still providing robust signal. # However, it was initially observed, in 1991, by Thompson et al., that compounds that resemble the substrates of firefly luciferase (FLuc) can act as competitive inhibitors of the enzyme, and that these compounds, upon interaction with luciferase in the cell, can actually stabilize the protein and increase its half-life. Accumulated intracellular FLuc protein can be measured as an increase in luminescence signal, upon addition of detection reagents (which contain high concentrations of FLuc substrates) commonly used in high-throughput screening. In cell-based reporter gene assays that use FLuc as the reporter gene to quantitate the potential influence of a given compound against the target biology, this apparent increase in luminescence can mistakenly be interpreted as identification of a compound that is active against the target of interest. This is the case for the miR-21 FLuc reporter gene assay used to identify inhibitors of the miR-21 pathway (PubChem AID 2289) - compounds of interest will inhibit miR-21 biogenesis/expression or activity, and are identified by causing an increase in luminescence, due to increased FLuc translation. However, FLuc inhibitory compounds that stabilize the FLuc protein will give an identical read-out, making it difficult to distinguish compounds that are active against the target from those active against FLuc. Previous profiling work to determine the prevalence of compounds that affect FLuc enzymatic activity (PubChem AID 411) identified that ~3% of the MLSMR library (then at ~72K) inhibited FLuc. […] Since the MLSMR had grown to ~350K compounds, and since it was expected that a significant percentage of compounds found active in the miR-21 FLuc assay would be FLuc inhibitors, the library was screened for activity against FLuc using a biochemical assay of purified FLuc and KM concentrations of FLuc substrates (D-luciferin and ATP).
NCGC Assay Protocol Summary: Reagents: 50mM Tris acetate, pH 7.5; 10mM Mg acetate; 10uM D-luciferin (Sigma #L9504); 10uM ATP; 0.01% Tween-20; 0.05% BSA; 10nM P. pyralis luciferase (Sigma #L9506) Control compounds used were two known firefly luciferase inhibitors (compounds (2) and (5) in Auld et al., 2010), and DMSO. […]
Background: qHTS replaces the single test concentration by a dilution series.
Take `CS(=O)(=O)N1CCc2nc(-c3ccccc3)sc2C1`: the Potency is 9.53 µM (active).
Same read-out and setting: as for `Cc1ccc(/C=C/C(=O)OCC(=O)NCc2ccc(Cl)cc2)o1`, the entry is “inactive”; as for `CCN(CC)S(=O)(=O)c1ccc(N2CCOCC2)c(NC(=O)C(C)Oc2ccc(F)cc2)c1` (stereo not given), “inactive”.
The same measure, in the same setting: to `COc1ccc2nc(Nc3nc(-c4cc5ccccc5oc4=O)cs3)sc2c1` belongs 0.849 µM (active); to `O=C(C(=O)N1CCc2ccccc2C1)N1CCc2ccccc2C1`, “inactive”; to `O=C1CSC2(C(=O)N(Cc3ccccc3)c3ccccc32)N1c1cccc(F)c1` (stereo not given), “inactive”.
Same read-out and setting: to `O=C(Cc1cccs1)Nc1ccc([N+](=O)[O-])cc1` belongs “inactive”.
In the case of `Cc1cccc(N2CCN(C(=O)CCn3c(=O)c4cccn4c4cccnc43)CC2C)c1` (stereo not given), the Potency result was “inactive”.
In the case of `O=C1/C(=C/c2ccc(F)cc2)SC(=S)N1NS(=O)(=O)c1ccccc1`, the Potency result was “inactive”.
As for `Cc1ccc(S(=O)(=O)N2CCOCC2)cc1NC(=O)COC(=O)c1cnccn1`, the Potency result was “inactive”.
On the same count and under the same terms, to `Cc1nc2nc(SCC(=O)NC3CCC(C)CC3)nn2c(C)c1Cc1ccccc1Cl` (stereo not given) belongs “inactive”; to `CN(C(=O)CSc1nc2ccccc2n1Cc1ccccc1C#N)c1ccccc1`, “inactive”; to `C=CCn1c(=O)c(C(=O)NCc2ccc3c(c2)OCO3)c(O)c2ccccc21`, “inactive”.
Same read-out and setting: to `COc1ccc(Nc2ncnc3ccc(Br)cc23)c(OC)c1` belongs 26.9 µM (active); to `COc1ccc(NC(=O)C(=O)NCc2ccco2)cc1`, “inactive”.
On the same count and under the same terms, as for `COC(=O)C1(C)NC(c2ccc(F)cc2)C2C(=O)N(c3ccccc3)C(=O)C21` (stereo not given), the entry is “inactive”; as for `O=C(COC(=O)c1ccncc1)c1ccccc1`, 23.9 µM (active); as for `COC(=O)c1ccccc1NC(=O)C(Cc1ccccc1)N1Cc2ccccc2C1=O` (stereo not given), “inactive”.
As to `O=C(Nc1cccnc1)c1noc2c1CCCCC2`, the Potency was 7.57 µM (active).
On the same count and under the same terms, to `CC(O)c1ccc(OCCN(C)c2ccccn2)cc1` (stereo not given) belongs 15.1 µM (active); to `Cc1cc(/C=C2/NC(=O)NC2=O)c(C)n1-c1cccnc1`, 15.1 µM (active).
As for `Cc1ccc(Nc2nc(-c3ccc(O)cc3O)cs2)nc1`, the Potency was 2.39 µM (active).
Still for that read-out and setting: to `COc1cccc(C(=O)NCC(=O)OCc2cc(=O)n3ccsc3n2)c1` belongs “inactive”; to `N#Cc1c(NC(=O)C2CC(Cl)=CCC2C(=O)O)sc2c1CCCCC2` (stereo not given), “inactive”.
As for `O=C(CCn1ccc2cc(S(=O)(=O)N3CCCC3)ccc21)NCc1cccc(Cl)c1`, the Potency result was “inactive”.
On the same count and under the same terms, as for `CC(C)C(NS(=O)(=O)c1cccs1)C(=O)Nc1nc(C(C)(C)C)cs1` (stereo not given), the entry is “inactive”.
With `Cc1nc(CNS(=O)(=O)c2ccc(Oc3ccccc3)cc2)cs1`, the Potency result is “inactive”.
The same measure, in the same setting: as for `CCCCCN1CC(O)=C(c2ccccc2)C1=N`, the entry is “inactive”.
Same read-out and setting: as for `Cc1cc(C)nc(N/N=C/c2ccc([N+](=O)[O-])o2)n1`, the entry is “inactive”.
Still for that read-out and setting: as for `CNS(=O)(=O)c1ccc(N2CCCC2=O)c([N+](=O)[O-])c1`, the entry is “inactive”; as for `CCc1nc2c(cnn2-c2ccc(C)cc2)c(=O)n1-c1ccc(C)cc1`, “inactive”.
As for `Cc1ccc(OCC(=O)Nc2ccc(-c3nc4ncccc4o3)cc2)cc1`, the activity change, negative = inhibition was -2.22% [at 2.3 µM].
As to `C=Cc1ccc(Cn2c(C(=O)OC)cc3sc(C)cc32)cc1`, the Potency result is “inactive”.
The same measure, in the same setting: as for `COc1ccc(-c2nnc3n2CCCCC3)cc1`, the entry is “inactive”; as for `CCOc1ccccc1C(=O)Nc1ccc2c(c1)N(C)C(=O)c1ccccc1S2`, “inactive”.
The same measure, in the same setting: to `CSCCC(NC(=O)c1ccc(Cl)cc1Cl)C(=O)NNC(=O)c1csc(N2CCOCC2)n1` (stereo not given) belongs 23.9 µM (active); to `Cc1ccccc1NC(=O)CN1C(=O)C(C)(C)c2ccccc21`, “inactive”; to `CC1(C)Cc2ccccc2/C(=C/C(=O)c2ccccc2)N1`, “inactive”.
As to `Cc1ccc(CN2CCC(CNC(=O)c3cnn(-c4ccccc4Cl)c3C3CCN(C(=O)OC(C)(C)C)CC3)CC2)cc1`, the Potency entry is “inactive”.
On the same count and under the same terms, to `O=C(COC(=O)C1(c2ccc(F)cc2)CCCC1)N1CCNC1=O` belongs “inactive”; to `CC(C)(C)c1nnc(N/N=C/c2ccc(O)cc2)n(N)c1=O`, 13.5 µM (active).
The same measure, in the same setting: as for `COc1cccc(N2CCN(S(=O)(=O)c3cc(Br)cc4c3N(C(=O)C3CC3)CC4)CC2)c1`, the entry is “inactive”; as for `Cc1nnc(SCC(=O)NCc2ccccc2Cl)c2nn(-c3ccccc3)c(C)c12`, “inactive”.
Same read-out and setting: as for `COC(=O)[C@H](CCSC)NC(=O)Nc1ccc(OC)cc1`, the entry is “inactive”.
Take `O=C(/C=C/c1ccc(Cl)cc1)Nc1ccc(Br)cn1`: the Potency result was “inactive”.
Same read-out and setting: to `COc1cccc(Cn2cc(/C=N/NC(=O)c3cc(O)cc(O)c3)c3ccccc32)c1` belongs 26.9 µM (active); to `COC(=O)Cc1csc(Nc2c(C)n(C)n(-c3ccccc3)c2=O)n1`, “inactive”.
On the same count and under the same terms, as for `COc1ccc(CNC(=O)COC(=O)c2ccc(C)c(S(=O)(=O)N3CCOCC3)c2)cc1OC`, the entry is “inactive”; as for `COc1cccc(NC(=O)CSc2cc(=O)n(C)c3ccc(Cl)cc23)c1`, “inactive”.
For `O=C(CCS(=O)(=O)Cc1ccccc1)Nc1ccc2c(c1)OCCO2`, the Potency entry was “inactive”.
The same measure, in the same setting: to `O=C(Nc1ccccc1)c1ccccc1NC(=O)C(F)(F)F` belongs “inactive”; to `Cc1nc2c(-c3ccccc3)c(C)[nH]n2c(=O)c1Cl`, “inactive”; to `COc1ccc(NS(=O)(=O)c2ccc(NC(=O)c3ccc(N(C)S(C)(=O)=O)cc3)cc2)cc1`, “inactive”.
Take `CCC1CCCCN1C(=S)Nc1ccc(SC(F)F)cc1` (stereo not given): the Potency was 12 µM (active).
On to `Cc1cccc(-n2ncc(C(=O)N3CCN(c4ccc(Cl)cc4)CC3)c2C2CCN(C(=O)OC(C)(C)C)CC2)c1`, for which the Potency result was “inactive”.
